A selection: hits, their analogues and other compounds. The true share with any hit is near 0.47%.
UDG counter: Primary qHTS assay for inhibitors of Activation Induced Cytidine Deaminase (AID): UDG Counterscreen signal | AID 1347430, 2020 | Uracil-DNA glycosylase | FRET deamination/UDG coupled assay, UDG read, 4 h | Potency, µM (titrated, usually from 115 µM), without a hit: at the highest dose activity change, negative = inhibition, actives largely listed as inhibitors | 91,000 compounds, 0.14% hits; also: nearly all actives have a fitted effect of over 65% in size
AID inhibitor: Primary qHTS assay for inhibitors of Activation Induced Cytidine Deaminase (AID): AID signal. AID 1347428, 2020. Potency, µM (top dose mostly 115 µM), actives largely listed as inhibitors. 91,000 compounds, 0.32% hits. AID deamination FRET fluorescence, UDG-coupled, 4 h. Single-stranded DNA cytosine deaminase (Homo sapiens), Q9GZX7; also: nearly all actives have a fitted effect of over 25% in size
Active calls of the source: *; i = inactive; ? = inconclusive. Calls follow the shape of the dose curve; as a rule, active = well fitted curve in the direction sought with a large enough effect; inconclusive = small, poorly fitted or top-dose-only effect, or another doubt; inactive = no such curve, though single readings can be large; an effect the other way counts as inactive or inconclusive. % is scaled to controls: 0 for no effect and ±100 for the full control effect; potency is read from the fitted curve at half-maximal effect.

SMILES	UDG counter	AID inhibitor
CC1CC(=O)C2CCCCC2N1 (stereo unspecified)	0%	i
CN(N=O)c1cc(O)ccc1O	-19%	28µM*
CN1CC[C@@]2(C)c3cc(O)ccc3N(C)C12 (stereo partly specified)	-4%	11µM*
N[C@@H](CCl)C(=O)O	-4%	i
COC(=O)c1ccc(C2SCC(=O)Nc3n[nH]c(C)c32)cc1 (stereo unspecified)	-1%	i
COc1ccc(CNCCc2cccc(F)c2)cc1	-2%	i
Cc1ccc(/C=C/c2nc3ccccc3c(=O)n2-c2ccccc2)s1	-1%	i
CN(C(=O)CCl)C1CCCCC1	7%	i
Cc1ccc(-n2c(/C=C\c3ccc(F)cc3)nc3ccccc3c2=O)cc1Cl	89µM*	?
